This is part of a sample that, as a whole, favours compounds with a hit. Of some 79,000 tested, about 15% had one in any assay. The source made the active and inactive calls. Cut-off read from the data, not from the text of the source: active = growth inhibition above about 70%; inactive = the rest.
Tests used:
[1] = NCI Yeast Anticancer Drug Screen. Data for the rad52 strain (AID 147);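 note: 0% = growth of vehicle-treated control cultures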; conditions: S. cerevisiae rad52 mutant growth inhibition, stronger effect = higher value
How it was run: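 Inhibition of yeast growth, referenced to vehicle controls, was the measured output for a strain with defective DNA damage repair.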

[2] = NCI Yeast Anticancer Drug Screen. Data for the wt1 strain (AID 149);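 note: 0% = growth of vehicle-treated wt1 cultures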; conditions: S. cerevisiae wt1 strain (SPY 50644) growth inhibition, stronger effect = higher value
How it was run: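 The wt1 strain was treated with compounds, and growth was compared with vehicle-treated cultures to give inhibition.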

[3] = NCI Yeast Anticancer Drug Screen. Data for the rad50EPP+ strain (AID 151);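 note: 0% = growth of vehicle-treated control cultures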; conditions: S. cerevisiae rad50 mutant strain, stronger effect = higher value
How it was run: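 Genetically defined yeast (rad50EPP+, DNA damage repair alteration) is grown with compound, and inhibition of growth is expressed relative to vehicle-treated controls.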

[4] = NCI Yeast Anticancer Drug Screen. Data for the mgt1 strain (AID 153); conditions: S. cerevisiae mgt1 mutant growth inhibition, stronger effect = higher value
How it was run: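 In the mgt1 strain, test compounds were added and growth inhibition was determined relative to vehicle-treated controls.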

[5] = NCI Yeast Anticancer Drug Screen. Data for the rad50 strain (AID 155);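 note: 0% = growth of vehicle-only cultures of the same strain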; conditions: S. cerevisiae rad50 strain growth inhibition, stronger effect = higher value
How it was run: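 Cells are treated with compound, grown, and their growth is then scored against vehicle-only cultures of the same repair-deficient yeast strain.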

[6] = NCI Yeast Anticancer Drug Screen. Data for the mec2-1 strain (AID 157); conditions: S. cerevisiae mec2-1 strain, stronger effect = higher value
How it was run: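 Each compound was tested on mec2-1 yeast, a strain altered in DNA damage repair or cell cycle control. Growth inhibition is reported relative to vehicle.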

[7] = NCI Yeast Anticancer Drug Screen. Data for the rad14 strain (AID 159);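 note: 0% = growth of vehicle-treated control cultures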; conditions: S. cerevisiae rad14 strain growth inhibition, stronger effect = higher value
How it was run: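 Readout: yeast growth inhibition, referenced to vehicle-only cultures. Strain bears a defined alteration in DNA damage repair.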

[8] = NCI Yeast Anticancer Drug Screen. Data for the sgs1 mgt1 strain (AID 161);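 note: 0% = growth of cultures given vehicle only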; conditions: S. cerevisiae sgs1 mgt1 strain, stronger effect = higher value
How it was run: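 Read-out: growth inhibition vs vehicle controls. Cells: mutant yeast strain deficient in DNA damage repair.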

[9] = NCI Yeast Anticancer Drug Screen. Data for the CLN2oe strain (AID 163);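 note: 0% = growth of vehicle-only control cultures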; conditions: S. cerevisiae CLN2oe strain, stronger effect = higher value
How it was run: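 First, the altered yeast strain was treated with each compound; second, its growth was measured; finally, inhibition was derived by comparison with vehicle controls.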

[10] = NCI Yeast Anticancer Drug Screen. Data for the cln2 rad14 strain (AID 165);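 note: 0% = growth equal to vehicle treated cultures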; conditions: S. cerevisiae cln2 rad14 strain, stronger effect = higher value
How it was run: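 Test compounds were added to cln2 rad14 yeast cultures; inhibition of growth was then determined by comparison with vehicle treatment.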

[11] = NCI Yeast Anticancer Drug Screen. Data for the bub3 strain (AID 167); conditions: S. cerevisiae bub3 mutant strain, stronger effect = higher value
How it was run: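 Part of a panel of yeast mutants defective in DNA damage repair or cell cycle regulation. Each strain is grown with compound, and inhibition is calculated relative to solvent-treated cultures.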

[12] = NCI Yeast Anticancer Drug Screen. Data for the sgs1 strain (AID 173);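 note: 0% = growth of vehicle-only control cultures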; conditions: S. cerevisiae sgs1 mutant, stronger effect = higher value
How it was run: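 Vehicle-treated cultures served as reference for growth inhibition of a yeast strain altered in DNA damage repair or cell cycle control after compound exposure.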

[13] = NCI Yeast Anticancer Drug Screen. Data for the mlh1 rad18 strain (AID 175); conditions: S. cerevisiae mlh1 rad18 strain growth inhibition, stronger effect = higher value
How it was run: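 Inhibition values reflect reduced growth of mutant yeast versus vehicle-treated controls following compound exposure; the mutations affect DNA damage repair.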

[14] = NCI Yeast Anticancer Drug Screen. Data for the rad18 strain (AID 177); conditions: S. cerevisiae rad18 mutant growth inhibition, stronger effect = higher value
How it was run: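 Steps: expose repair-mutant yeast to compound; measure growth; express as inhibition relative to vehicle control.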

[15] = NCI Yeast Anticancer Drug Screen. Data for the mlh1 strain (AID 171);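 note: 0% = growth of vehicle-treated control cultures of the same strain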; conditions: S. cerevisiae mlh1 strain growth inhibition, stronger effect = higher value
How it was run: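 Inhibition values reflect reduced yeast growth in the presence of compound, referenced to vehicle controls, using a strain chosen for its alteration in DNA repair or cell cycle control.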

[16] = at 5.0 µM (retest, dose inferred, filed as 0.5)
[17] = at 50.0 µM (retest, dose inferred, filed as 5.0)

Measured: growth inhibition

COC1=CC(=O)C(C2(OC(C)C)OC(=O)C(Cl)=C2Cl)=CC1=O (stereo unspecified)
active: [1]; at 11.0 µM 99% | [1]; at 33.0 µM 99% | [1]; at 100.0 µM 99% | [2]; at 11.0 µM 97% | [2]; at 33.0 µM 99% | [2]; at 100.0 µM 99% | [3]; at 11.0 µM 94% | [3]; at 33.0 µM 99% | [3]; at 100.0 µM 99% | [4]; at 11.0 µM 99% | [4]; at 33.0 µM 99% | [4]; at 100.0 µM 99% | [5]; at 11.0 µM 99% | [5]; at 33.0 µM 99% | [5]; [17] 99% | [5]; at 50.0 µM 96.2% | [5]; at 100.0 µM 99% | [6]; at 11.0 µM 100% | [6]; at 33.0 µM 100% | [6]; [17] 99% | [6]; at 50.0 µM 86.7% | [6]; at 100.0 µM 99% | [7]; at 11.0 µM 99% | [7]; at 33.0 µM 99% | [7]; at 100.0 µM 99% | [8]; [17] 99% | [8]; at 50.0 µM 99.5% | [9]; at 3.7 µM 87% | [9]; at 11.0 µM 99% | [9]; at 33.0 µM 99% | [9]; at 100.0 µM 99% | [10]; [17] 99% | [11]; at 11.0 µM 99% | [11]; at 33.0 µM 99% | [11]; [17] 99% | [11]; at 100.0 µM 99% | [12]; at 11.0 µM 99% | [12]; at 33.0 µM 99% | [12]; at 100.0 µM 99% | [13]; [17] 99% | [13]; at 50.0 µM 91.8% | [14]; at 11.0 µM 99% | [14]; at 33.0 µM 99% | [14]; at 100.0 µM 99%
inactive: [1]; at 1.2 µM 1% | [1]; at 3.7 µM 22% | [2]; at 1.2 µM 1% | [2]; at 3.7 µM 8% | [3]; at 1.2 µM 8% | [3]; at 3.7 µM 48% | [4]; at 1.2 µM -3% | [4]; at 3.7 µM 17% | [5]; at 1.2 µM 1% | [5]; at 3.7 µM 33% | [5]; [16] 56% | [6]; at 1.2 µM 8% | [6]; at 3.7 µM 65% | [6]; [16] 47% | [7]; at 1.2 µM 3% | [7]; at 3.7 µM 37% | [8]; [16] 53% | [9]; at 1.2 µM 0% | [10]; [16] 30% | [10]; at 50.0 µM 63.5% | [11]; at 1.2 µM 0% | [11]; at 3.7 µM 34% | [11]; [16] 30% | [11]; at 50.0 µM 59.9% | [12]; at 1.2 µM 2% | [12]; at 3.7 µM 37% | [13]; [16] 43% | [14]; at 1.2 µM 7% | [14]; at 3.7 µM 49%

C[Si](C)(C)CNC(=O)OCc1ccccc1
active: [11]; at 33.0 µM 83% | [11]; [17] 93% | [11]; at 50.0 µM 93.5% | [11]; at 100.0 µM 94%
inactive: [1]; at 1.2 µM -1% | [1]; at 3.7 µM -4% | [1]; at 11.0 µM 6% | [1]; at 33.0 µM 2% | [1]; at 100.0 µM 16% | [2]; at 1.2 µM 2% | [2]; at 3.7 µM -2% | [2]; at 11.0 µM -3% | [2]; at 33.0 µM -4% | [2]; at 100.0 µM -3% | [3]; at 1.2 µM 1% | [3]; at 3.7 µM -1% | [3]; at 11.0 µM 10% | [3]; at 33.0 µM 21% | [3]; at 100.0 µM 41% | [4]; at 1.2 µM 7% | [4]; at 3.7 µM 5% | [4]; at 11.0 µM -5% | [4]; at 33.0 µM -4% | [4]; at 100.0 µM 12% | [5]; at 1.2 µM 1% | [5]; at 3.7 µM -10% | [5]; [16] -1% | [5]; at 11.0 µM 1% | [5]; at 33.0 µM 19% | [5]; [17] -8% | [5]; at 50.0 µM 37.1% | [5]; at 100.0 µM 56% | [6]; at 1.2 µM -2% | [6]; at 3.7 µM -3% | [6]; [16] -1% | [6]; at 11.0 µM 1% | [6]; at 33.0 µM 1% | [6]; [17] 32% | [6]; at 50.0 µM 21.9% | [6]; at 100.0 µM 11% | [7]; at 1.2 µM -1% | [7]; at 3.7 µM -1% | [7]; at 11.0 µM 0% | [7]; at 33.0 µM 0% | [7]; at 100.0 µM 6% | [8]; [16] -8% | [8]; [17] -13% | [8]; at 50.0 µM 4.25% | [9]; at 1.2 µM -3% | [9]; at 3.7 µM -3% | [9]; at 11.0 µM 7% | [9]; at 33.0 µM 4% | [9]; at 100.0 µM 5% | [10]; [16] 14% | [10]; [17] 20% | [10]; at 50.0 µM -22.8% | [11]; at 1.2 µM 4% | [11]; at 3.7 µM 15% | [11]; [16] 6% | [11]; at 11.0 µM 35% | [15]; at 1.2 µM 3% | [15]; at 3.7 µM -7% | [15]; at 11.0 µM 4% | [15]; at 33.0 µM 18% | [15]; at 100.0 µM 38% | [12]; at 1.2 µM 1% | [12]; at 3.7 µM -1% | [12]; at 11.0 µM 1% | [12]; at 33.0 µM 1% | [12]; at 100.0 µM 4% | [13]; [16] -14% | [13]; [17] -1% | [13]; at 50.0 µM 7.5% | [14]; at 1.2 µM -3% | [14]; at 3.7 µM -2% | [14]; at 11.0 µM 8% | [14]; at 33.0 µM 17% | [14]; at 100.0 µM 49%
